Source: PubChem BioAssay (EPA / NIEHS)
“And” between values parts separate entries of the source, which are not always exact repeats. Equal values may be shown once. Results filed as inconclusive are left out. Some structures have more than one record in an assay (separate samples or runs), and their calls can disagree. The source made the active and inactive calls. The calls were made as follows: active = hit-call score of the fitted dose curve at least 0.9, where 1 is the maximum; inconclusive = response in the unintended direction; inactive = score below 0.9.

System: zebrafish Estrogen Receptor (ER2a), gene 317734
Assay: ATG_zfER2a_XSP2: Attagene TRANS-FACTORIAL Multi-Species (XSP2) HepG2 Assay for zebrafish Estrogen Receptor (ER2a) (AID 2283818);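 also: hits raise reporter mRNA so AC50 reflects activation of zebrafish ER2a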
In short: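 HepG2 cells transiently transfected with GAL4-UAS reporter units and chimeric zebrafish ER2a-Gal4, exposed 24 h; medium contains 3 nM 6-alpha-fluorotestosterone and 1.5 nM norgestrel. Reporter mRNA quantified by RT-PCR, HpaI digestion, capillary electrophoresis; gain versus DMSO.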

SMILES | outcome | AC50
O=S(=O)(O)C(F)(F)C(F)(F)C(F)(F)C(F)(F)C(F)(F)C(F)(F)C(F)(F)C(F)(F)F | inactive | –
CCCN(CCOc1c(Cl)cc(Cl)cc1Cl)C(=O)n1ccnc1 | inactive | –
Oc1cc(Cl)ccc1Oc1ccc(Cl)cc1Cl | – | 14.1 µM (active)
Oc1ccc(Cl)cc1Cc1ccccc1 | inactive | –
CC(C)(C)C(O)/C(=C\c1ccc(Cl)cc1Cl)n1cncn1 (stereo not drawn) | inactive | –
O=C(O)C(F)(F)C(F)(F)C(F)(F)C(F)(F)C(F)(F)C(F)(F)C(F)(F)F | – | 100 µM (active)
CCCN(CCC)c1c([N+](=O)[O-])cc(C(F)(F)F)cc1[N+](=O)[O-] | inactive | –
COP(=S)(OC)Oc1ccc(SC)c(C)c1 | – | 27.8 µM (active)
CC1(C)C(C=C(Cl)Cl)C1C(=O)OC(C#N)c1ccc(F)c(Oc2ccccc2)c1 (stereo not drawn) | inactive | –
COP(=S)(OC)Oc1ccc([N+](=O)[O-])cc1 | inactive | 26.7 µM (active)

System: chicken Androgen Receptor (AR), gene 422165
Assay: ATG_chAR_XSP2: Attagene TRANS-FACTORIAL Multi-Species (XSP2) HepG2 Assay for chicken Androgen Receptor (AR) (AID 2283819);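 also: hits raise reporter mRNA above DMSO so potency is for activation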
In short: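 HepG2 cells transiently transfected with chicken AR–GAL4 chimeric reporter constructs, stimulated with 3 nM 6-alpha-fluorotestosterone plus 1.5 nM norgestrel, dosed 24 h. Reporter mRNA quantified by RT-PCR and capillary electrophoresis; gain of signal fitted versus DMSO.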

SMILES | outcome
O=S(=O)(O)C(F)(F)C(F)(F)C(F)(F)C(F)(F)C(F)(F)C(F)(F)C(F)(F)C(F)(F)F | inactive
O=C(O)C(F)(F)C(F)(F)C(F)(F)C(F)(F)C(F)(F)C(F)(F)C(F)(F)F | inactive
CC1(C)C(C=C(Cl)Cl)C1C(=O)OC(C#N)c1ccc(F)c(Oc2ccccc2)c1 (stereo not drawn) | inactive

System: frog Estrogen Receptor (ER), gene 398734
Assay: ATG_frER1_XSP2: Attagene TRANS-FACTORIAL Multi-Species (XSP2) HepG2 Assay for frog Estrogen Receptor (ER) (AID 2283821);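 also: hits raise reporter mRNA above DMSO baseline so potency means agonist or activator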
In short: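 HepG2 cells transiently transfected with GAL4-UAS reporter units expressing a chimeric frog ER-Gal4 protein; 24 h exposure. Reporter mRNA quantified by RT-PCR, fluorescent labelling and capillary electrophoresis; gain of signal fitted against DMSO baseline.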

SMILES | outcome | AC50
O=S1OCC2C(CO1)C1(Cl)C(Cl)=C(Cl)C2(Cl)C1(Cl)Cl (stereo not drawn) | inactive | –
O=S(=O)(O)C(F)(F)C(F)(F)C(F)(F)C(F)(F)C(F)(F)C(F)(F)C(F)(F)C(F)(F)F | inactive | –
CCCN(CCOc1c(Cl)cc(Cl)cc1Cl)C(=O)n1ccnc1 | inactive | –
Oc1cc(Cl)ccc1Oc1ccc(Cl)cc1Cl | inactive | –
CC(C)(C)C(O)/C(=C\c1ccc(Cl)cc1Cl)n1cncn1 (stereo not drawn) | inactive | –
O=C(O)C(F)(F)C(F)(F)C(F)(F)C(F)(F)C(F)(F)C(F)(F)C(F)(F)F | inactive | –
CCCN(CCC)c1c([N+](=O)[O-])cc(C(F)(F)F)cc1[N+](=O)[O-] | inactive | –
COP(=S)(OC)Oc1ccc(SC)c(C)c1 | – | 27.3 µM (active)
CC1(C)C(C=C(Cl)Cl)C1C(=O)OC(C#N)c1ccc(F)c(Oc2ccccc2)c1 (stereo not drawn) | inactive | –
COP(=S)(OC)Oc1ccc([N+](=O)[O-])cc1 | inactive | –

System: not listed separately
Assay: ATG_M_19_XSP2: Attagene TRANS-FACTORIAL Multi-Species (XSP2) HepG2 Assay for M32 Transcription Factor (Internal Marker) (AID 2283822)
In short: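 Internal background marker in a multi-species nuclear receptor TRANS panel: transfected HepG2 cells exposed 24 h, with 3 nM 6-alpha-fluorotestosterone and 1.5 nM norgestrel present. Readout is RT-PCR of reporter transcripts resolved by capillary electrophoresis, gain-of-signal versus DMSO.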

SMILES | outcome
O=C(O)C(F)(F)C(F)(F)C(F)(F)C(F)(F)C(F)(F)C(F)(F)C(F)(F)F | inactive
CCCN(CCC)c1c([N+](=O)[O-])cc(C(F)(F)F)cc1[N+](=O)[O-] | inactive
CCOCN(C(=O)CCl)c1c(C)cccc1CC | inactive
CC1(C)C(C=C(Cl)Cl)C1C(=O)OC(C#N)c1ccc(F)c(Oc2ccccc2)c1 (stereo not drawn) | inactive
COP(=S)(OC)Oc1ccc([N+](=O)[O-])cc1 | inactive

System: not listed separately
Assay: ATG_M_32_XSP2: Attagene TRANS-FACTORIAL Multi-Species (XSP2) HepG2 Assay for M19 Transcription Factor (Internal Marker) (AID 2283826)
Protocol: ATG_XSP2_multi-species_TRANS is a cell-based, multiplexed assay created by modifying the existing Attagene TRANS-FACTORIAL system to include a panel of nuclear receptors from some or all the following species: human (Homo sapiens), mouse (Mus musculus), frog (Xenopus laevis), zebrafish (Danio rerio), chicken (Gallus gallus), and turtle (Chrysemys picta). The ECOTOX-FACTORIAL format uses HepG2, a human liver cell line, with measurements taken at 24 hours after chemical dosing in a 24-well plate. Xsp2 included 3 nM 6-alpha-fluorotestosterone and 1.5 nM norgestrel to stimulate the androgen receptor.ATG_M_32_XSP2 is one of 29 assay components measured or calculated from the ATG_XSP2_multi-species_TRANS assay. It is designed to make measurements of mRNA induction, a form of inducible reporter, as detected with fluorescence intensity signals by Reverse transcription polymerase chain reaction (RT-PCR) and Capillary electrophoresis technology.This assay endpoint, ATG_M_32_XSP2, was analyzed in the positive analysis fitting direction relative to DMSO as the negative control and baseline of activity. Using a type of inducible reporter, measures of mRNA for gain-of-signal activity can be used to understand the background control at the transcription factor-level as they relate to the gene. Furthermore, this assay endpoint can be referred to as a secondary readout, because this assay has produced multiple assay endpoints where this one serves a background control function. To generalize the intended target to other relatable targets, this assay endpoint is annotated to the background measurement intended target family, where the subfamily is internal marker.
Human liver HepG2 cells are transiently transfected with multiple reporter transcription units (MRTUs) in 6-well plates using FuGene 6 reagent (Roche; 3 ml FuGene/1 mg DNA). The MRTU constructs are regulated by a cis-regulating element (promoter). […] A major difference between the CIS and TRANS system is that in CIS activities of endogenous TFs are measured, whereas the TRANS assay evaluates changes in activities of exogenous, chimeric NR-Gal4 proteins. […] At the end of 24 hour incubation, total RNA was isolated using TriZol reagent (Invitrogen). The isolated RNA is then reverse-transcribed using oligo(dT) primer and Mo-MLV reverse transcriptase (Invitrogen) with DNAse I (Ambion) treatment for 30 min. The one-tenth of the produced cDNA was amplified by PCR using Taq DNA polymerase (Invitrogen) and two reporter sequence-specific primers. The PCR products were fluorescently labeled by primer extension with 6-arboxyfluorescein (6-FAM) 5'-labeled reporter sequence-specific primer (2 min at 95 C, 20 s at 68 C and 10 min at 72 C) and these products were digested with 5U of HpaI (New England Biolabs) for 2h at 37 C. The fragments were purified using Qiaquick PCR columns (Qiagen), analyzed on an ABI 3130xL genetic analyzer (Applied Biosystems) with peak positions identified by using a set of X-rhodamine (ROX)-labeled MapMarker1000 molecular weight standards (BioVentures). The raw capillary electrophoresis data was processed using Attagraph software (Attagene).

SMILES | outcome
O=S(=O)(O)C(F)(F)C(F)(F)C(F)(F)C(F)(F)C(F)(F)C(F)(F)C(F)(F)C(F)(F)F | inactive
CCCN(CCOc1c(Cl)cc(Cl)cc1Cl)C(=O)n1ccnc1 | inactive
Oc1cc(Cl)ccc1Oc1ccc(Cl)cc1Cl | inactive
CC(C)(C)C(O)/C(=C\c1ccc(Cl)cc1Cl)n1cncn1 (stereo not drawn) | inactive
O=C(O)C(F)(F)C(F)(F)C(F)(F)C(F)(F)C(F)(F)C(F)(F)C(F)(F)F | inactive
CCCN(CCC)c1c([N+](=O)[O-])cc(C(F)(F)F)cc1[N+](=O)[O-] | inactive
CCOCN(C(=O)CCl)c1c(C)cccc1CC | inactive
CC1(C)C(C=C(Cl)Cl)C1C(=O)OC(C#N)c1ccc(F)c(Oc2ccccc2)c1 (stereo not drawn) | inactive

Target: Estrogen receptor (Homo sapiens) (UniProt P03372)
Sequence (P03372 whole entry, looked up): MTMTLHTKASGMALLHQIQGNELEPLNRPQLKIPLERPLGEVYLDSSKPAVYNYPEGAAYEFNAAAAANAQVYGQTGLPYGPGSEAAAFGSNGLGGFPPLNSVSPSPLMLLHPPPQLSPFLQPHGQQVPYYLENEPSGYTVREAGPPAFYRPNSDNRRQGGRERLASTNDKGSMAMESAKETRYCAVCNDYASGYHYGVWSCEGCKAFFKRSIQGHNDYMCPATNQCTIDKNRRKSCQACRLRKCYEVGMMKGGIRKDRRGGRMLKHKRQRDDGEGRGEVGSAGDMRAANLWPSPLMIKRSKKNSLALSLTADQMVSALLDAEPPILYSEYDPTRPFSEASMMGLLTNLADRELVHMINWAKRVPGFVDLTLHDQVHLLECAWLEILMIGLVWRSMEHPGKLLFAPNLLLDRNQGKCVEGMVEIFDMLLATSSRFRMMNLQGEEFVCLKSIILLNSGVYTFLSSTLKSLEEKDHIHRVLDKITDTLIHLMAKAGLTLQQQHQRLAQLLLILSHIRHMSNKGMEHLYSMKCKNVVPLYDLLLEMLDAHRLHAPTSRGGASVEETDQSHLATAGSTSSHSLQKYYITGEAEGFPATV
Assay: ATG_hERa_XSP2: Attagene TRANS-FACTORIAL Multi-Species (XSP2) HepG2 Assay for human Estrogen Receptor (ERa) (AID 2283827)
In short: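 HepG2 cells transiently transfected with multiplexed GAL4-UAS reporters driven by chimeric receptor-Gal4 proteins, dosed 24 h with 3 nM 6-alpha-fluorotestosterone and 1.5 nM norgestrel present. Reporter mRNA by RT-PCR and capillary electrophoresis; gain-of-signal fit versus DMSO.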

SMILES | AC50 | outcome
O=S1OCC2C(CO1)C1(Cl)C(Cl)=C(Cl)C2(Cl)C1(Cl)Cl (stereo not drawn) | 1.04 µM (active) | –
CC(C)(C)C(O)/C(=C\c1ccc(Cl)cc1Cl)n1cncn1 (stereo not drawn) | 13.2 µM (active) and 17 µM (active) | –
CCCN(CCC)c1c([N+](=O)[O-])cc(C(F)(F)F)cc1[N+](=O)[O-] | 18.8 µM (active) | –
COP(=S)(OC)Oc1ccc(SC)c(C)c1 | 8.43 µM (active) | –
CC1(C)C(C=C(Cl)Cl)C1C(=O)OC(C#N)c1ccc(F)c(Oc2ccccc2)c1 (stereo not drawn) | – | inactive
COP(=S)(OC)Oc1ccc([N+](=O)[O-])cc1 | 31.1 µM (active) and 40.7 µM (active) | –

System: frog Estrogen Receptor (ER2), gene 100174814
Assay: ATG_frER2_XSP2: Attagene TRANS-FACTORIAL Multi-Species (XSP2) HepG2 Assay for frog Estrogen Receptor (ER2) (AID 2283828)
In short: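 HepG2 cells transiently transfected with multiplexed GAL4-UAS reporter units expressing chimeric frog ER2–Gal4 protein; reporter mRNA measured 24 h after chemical dosing by RT-PCR, fluorescent labeling and capillary electrophoresis. Gain-of-signal fitted relative to DMSO baseline.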

SMILES | outcome | AC50
O=S1OCC2C(CO1)C1(Cl)C(Cl)=C(Cl)C2(Cl)C1(Cl)Cl (stereo not drawn) | inactive | –
CCCN(CCOc1c(Cl)cc(Cl)cc1Cl)C(=O)n1ccnc1 | inactive | –
Oc1cc(Cl)ccc1Oc1ccc(Cl)cc1Cl | inactive | –
Oc1ccc(Cl)cc1Cc1ccccc1 | inactive | –
CC(C)(C)C(O)/C(=C\c1ccc(Cl)cc1Cl)n1cncn1 (stereo not drawn) | – | 23.1 µM (active) and 8.13 µM (active)
O=C(O)C(F)(F)C(F)(F)C(F)(F)C(F)(F)C(F)(F)C(F)(F)C(F)(F)F | – | 64.1 µM (active)
CCCN(CCC)c1c([N+](=O)[O-])cc(C(F)(F)F)cc1[N+](=O)[O-] | – | 100 µM (active)
COP(=S)(OC)Oc1ccc(SC)c(C)c1 | – | 26.8 µM (active)
CCOCN(C(=O)CCl)c1c(C)cccc1CC | inactive | –
COP(=S)(OC)Oc1ccc([N+](=O)[O-])cc1 | – | 100 µM (active) and 36.9 µM (active)
